Data taken from PubChem BioAssay (NCATS).
Inconclusive results are not listed. The source made the active and inactive calls. Calls follow the shape of the dose curve; as a rule, active = well fitted inhibition curve with a large enough effect; inconclusive = small, poorly fitted or top-dose-only effect; inactive = flat fitted curve, though single readings scatter. *1 amine or outer side, *2 acyl side, *3 side chain or, on linkers, in order; H or OH if unused. Where a SMILES comes first, the peptide text is derived from it. Bridges are numbered along the chain shown (N, C = ends). [ ]: non-standard residue; d: D form. The star is where a group is joined. ξ: configuration not given here. ξhTyr(3S-OH,4S-OH,3'-OSO3H) = NC(C(=O)O)[C@H](O)[C@@H](O)c1ccc(O)c(OS(=O)(=O)O)c1; Orn(4R-OH,5R-OH) = O=C([C@H](C[C@@H](O)[C@@H](O)N[*:3])N[*:1])[*:2]; X2 = CCCCCOc1ccc(-c2cc(-c3ccc(C(=O)*)cc3)no2)cc1; X3 = C[C@H]1CN([*:1])C(C(=O)[*:2])[C@H]1O; ξGln(3R-OH) = NC(=O)C[C@@H](O)C(N)C(=O)O; ξPro(4R-OH) = O=C(O)C1C[C@@H](O)CN1; ξThr(3R) = C[C@@H](O)C(N)C(=O)O

How the values were obtained:
[1] = test system: CRL-7250; assay: Cytotoxic Profiling of Annotated Libraries Using Quantitative High-Throughput Screening (AID 1296008); conditions: Five cell lines viability, CellTiter-Glo ATP luminescence, 48-72 h; max response: active compounds read low; also: potency is read from the fitted curve at half-maximal effect; as to max response: % is scaled to controls: 0 for no effect and ±100 for the full control effect
Procedure, shortened: (§1)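 Cells exposed to compounds for 48 or 72 hr at 37 degrees Celsius. Viability read as ATP-coupled luminescence with CellTiter-Glo after 10 min at room temperature.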

[2] = test system: HEK293; assay: as above; conditions: Five cell lines viability, CellTiter-Glo ATP luminescence, 48-72 h; max response: active compounds read low
Procedure, shortened: as §1

[3] = test system: HaCat; assay: as above; conditions: Five cell lines viability, CellTiter-Glo ATP luminescence, 48-72 h; max response: active compounds read low
Procedure, shortened: as §1

[4] = test system: KB-3-1; assay: as above; conditions: Five cell lines viability, CellTiter-Glo ATP luminescence, 48-72 h; max response: active compounds read low
Procedure, shortened: as §1

[5] = test system: NIH3T3; assay: as above; conditions: Five cell lines viability, CellTiter-Glo ATP luminescence, 48-72 h; max response: active compounds read low
Procedure, shortened: as §1

[6] = test system: HACAT; assay: qHTS assay to identify novel small-molecules to repurpose for Merkel cell carcinoma treatment (AID 1296009); conditions: MCC and control cell lines, CellTiter-Glo viability, 72 h; at 44.8 µM (top of the series) unless noted
Procedure, shortened: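 Cells were treated for 72 hr at 37 degree celsius with compounds in 8- or 11-point dose response. Viability was read by CellTiter-Glo luminescence, normalized to no-cell (cytotoxicity) and DMSO controls.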
Also: nearly all actives have a fitted effect of over 60% in size.

CCOc1nc2c(N)ncnc2n1CC
inactive: outcome [1] | max response [2] 3.9% | outcome [3] | max response [4] 5.09% | max response [5] 3.41% | outcome [6]

CC(=O)OC(C)(C)/C=C/C(=O)[C@](C)(O)C1[C@H](O)C[C@@]2(C)[C@@H]3CC=C4[C@@H](C[C@H](O[C@@H]5O[C@H](CO)[C@@H](O)[C@H](O)[C@H]5O)C(=O)C4(C)C)[C@]3(C)C(=O)C[C@]12C (stereo not given in full)
inactive: outcome [1] | max response [2] -17.8% | outcome [3] | max response [4] 1.94% | outcome [5] | outcome [6] inactive [at 17.4 µM]

CCCCCOc1ccc(-c2cc(-c3ccc(C(=O)N[C@H]4C[C@@H](O)[C@@H](O)NC(=O)C5[C@@H](O)[C@@H](C)CN5C(=O)C([C@H](O)CC(N)=O)NC(=O)C([C@H](O)[C@@H](O)c5ccc(O)c(OS(=O)(=O)O)c5)NC(=O)C5C[C@@H](O)CN5C(=O)C([C@@H](C)O)NC4=O)cc3)no2)cc1 (stereo partly drawn) (X2-[Orn(4R-OH,5R-OH)][ξThr(3R)][ξPro(4R-OH)][ξhTyr(3S-OH,4S-OH,3'-OSO3H)][ξGln(3R-OH)][X3]; lactam 1-C)
inactive: outcome [1] | max response [2] -7.85% | outcome [3] | outcome [4] | max response [5] 3.77% | outcome [6] inactive [at 17.4 µM]

C=C[C@H]1[C@H](O[C@@H]2O[C@H](CO)[C@@H](O)[C@H](O)[C@H]2O)OC=C(C(=O)OC)[C@H]1CCO
inactive: max response [1] -6.38% | max response [2] 2.87% | outcome [3] | max response [4] 5.52% | max response [5] -6.64% | outcome [6]

CCOC(=O)COc1ccc2c(c1)C[C@@H](NC[C@H](O)c1cccc(Cl)c1)CC2
inactive: outcome [1] | max response [2] 4.31% | outcome [3] | max response [4] 7.38% | max response [5] 1.73% | outcome [6]

COc1ccccc1N1CCN(CCCCNC(=O)c2ccc(-c3cscn3)cc2)CC1
active: Potency [2] 20.6 µM
inactive: max response [1] -3.11% | outcome [3] | max response [4] -12.5% | max response [5] 1.48% | outcome [6]

COc1ccc(-c2ccn(CC[C@](C)(C(=O)NO)S(C)(=O)=O)c(=O)c2)c(F)c1
inactive: max response [1] 2.02% | max response [2] -10.7% | outcome [3] | outcome [4] | max response [5] 3.1% | outcome [6]

C[C@@H]1O[C@@H](O[C@H]2[C@H](OC(=O)[C@]34CCC(C)(C)C[C@H]3C3=CCC5[C@@]6(C)C[C@@H](O)[C@@H](O)[C@@](C)(CO)C6[C@H](O)C[C@@]5(C)[C@]3(C)CC4)OC[C@H](O)[C@@H]2O)[C@H](O)[C@H](O)[C@H]1O[C@@H]1OC[C@@H](O)[C@H](O[C@H]2O[C@H](C)[C@@H](O)[C@H](O)[C@@H]2O)[C@H]1O (stereo not given in full)
inactive: max response [1] 1.4% | max response [2] -0.607% | outcome [3] | max response [4] 8.34% | outcome [5] | outcome [6] inactive [at 9.27 µM]

O=C(NC1CCN(CC(F)(F)F)CC1)c1ccc(-c2cccc(F)c2)nc1
inactive: outcome [1] | max response [2] -11% | outcome [3] | max response [4] -3.14% | outcome [5] | outcome [6]

COC(O)(CC(C)C)C1Oc2cc(C)[nH]c(=O)c2O1 (stereo not given)
inactive: outcome [1] | max response [2] 0.893% | outcome [3] | max response [4] 6.46% | max response [5] 3.8% | outcome [6]

C=C1CCC2C(C)(C)CC(=O)CC2(C)C1CCC(C)CCO (stereo not given)
inactive: max response [1] -5.3% | max response [2] 1.61% | outcome [3] | max response [4] 0.95% | outcome [5] | outcome [6]

C=C(COC(=O)CC(C)C)C1Cc2cc(C(C)=O)ccc2O1 (stereo not given)
inactive: outcome [1] | max response [2] -2.29% | outcome [3] | max response [4] 4.45% | outcome [5] | outcome [6]

C[C@]1(O)CC[C@@H]2C(C(=O)O)=CO[C@@H](O[C@@H]3O[C@H](COC(=O)/C=C/c4ccc(O)c(O)c4)[C@@H](O)[C@H](O)[C@H]3O)[C@@H]21
inactive: outcome [1] | max response [2] 0.933% | outcome [3] | max response [4] 9.19% | outcome [5] | outcome [6] inactive [at 17.4 µM]

COC(=O)[C@]1(C)CCC[C@@]2(C)C(=O)CC[C@H]3C(=O)C=C(CC[C@@H]21)C3O (stereo not given in full)
inactive: max response [1] -8.93% | max response [2] -5.09% | outcome [3] | max response [4] -0.869% | max response [5] 1.41% | outcome [6]

COC(=O)C1=CO[C@@H](O[C@@H]2O[C@H](CO)[C@@H](O)[C@H](O)[C@H]2O)[C@H]2[C@@H]1[C@H](O)[C@H](O)[C@]2(C)O
inactive: max response [1] -3.33% | max response [2] 1.23% | outcome [3] | max response [4] 1.73% | max response [5] 2.04% | outcome [6] inactive [at 17.4 µM]

CC1(C)CC[C@]2(C(=O)O[C@@H]3O[C@H](CO[C@@H]4O[C@H](CO[C@@H]5O[C@H](CO)[C@H](O)[C@H](O)[C@H]5O)[C@@H](O)[C@H](O)[C@H]4O)[C@@H](O)[C@H](O[C@@H]4O[C@H](CO)[C@@H](O)[C@H](O)[C@H]4O)[C@H]3O)[C@H](O)C[C@]3(C)C(=CCC4[C@@]5(C)CC[C@H](O[C@@H]6OC[C@@H](O)[C@H](O)[C@H]6O)[C@@](C)(C(=O)O)C5CC[C@]43C)[C@@H]2C1 (stereo not given in full)
inactive: max response [1] 2.11% | max response [2] -1.97% | outcome [3] | outcome [4] | outcome [5] | outcome [6] inactive [at 9.27 µM]

C=C(C)C1Cc2c(ccc3c2OCC(c2ccc(O)cc2O)C3)O1 (stereo not given)
inactive: max response [1] -23.3% | max response [2] -18.8% | outcome [3] | max response [4] -21.6% | max response [5] -8.17% | outcome [6]

COc1cc(OC)cc(-c2ccc3c(-c4ccc(F)cc4)[nH]nc3n2)c1
inactive: outcome [1] | max response [2] -28% | outcome [3] | outcome [4] | max response [5] 0.976% | outcome [6]

CC(=O)NC(Cc1c[nH]c2ccccc(=O)c12)C(=O)O (stereo not given)
inactive: max response [1] -6.01% | max response [2] 1.04% | outcome [3] | outcome [4] | max response [5] 1.4% | outcome [6]

O=C(/C=C/c1ccccc1)OC[C@H]1O[C@@H](OC(=O)c2cc(O)c(O)c(O)c2)[C@H](O)[C@@H](O)[C@@H]1O
inactive: outcome [1] | max response [2] 4.27% | outcome [3] | max response [4] 6.66% | max response [5] 3.75% | outcome [6] inactive [at 17.4 µM]

CN1CCN(C(=O)c2cc3cc(Cl)ccc3[nH]2)CC1
inactive: max response [1] -2.46% | max response [2] -8.86% | outcome [3] | max response [4] -0.0663% | outcome [5] | outcome [6]

C[C@@H]1O[C@@H](O[C@H]2[C@H](O)[C@@H](O)[C@H](OC(=O)[C@]34CCC(C)(C)C[C@H]3C3=CCC5[C@@]6(C)CC[C@H](O[C@@H]7O[C@H](C(=O)O)[C@@H](O)[C@H](O)[C@H]7O)C(C)(C)C6CC[C@@]5(C)[C@]3(C)CC4)O[C@@H]2CO)[C@H](O)[C@H](O)[C@H]1O (stereo not given in full)
inactive: outcome [1] | max response [2] -4.26% | outcome [3] | max response [4] -0.526% | max response [5] -1.98% | outcome [6] inactive [at 9.27 µM]

COC(=O)C1(O)C(OC(C)=O)CCC2C3(CC(c4ccoc4)OC3=O)C(C)=CCC21C(=O)OC (stereo not given)
inactive: max response [1] -2.77% | max response [2] 4.98% | outcome [3] | max response [4] 9.04% | outcome [5] | outcome [6] inactive [at 17.4 µM]

C[C@H]1CC[C@@]2(OC1)O[C@H]1CC3C4CC[C@H]5C[C@@H](O[C@@H]6O[C@H](CO)[C@H](O[C@@H]7O[C@H](CO)[C@@H](O)[C@H](O[C@@H]8OC[C@@H](O)[C@H](O)[C@H]8O)[C@H]7O[C@@H]7O[C@H](CO)[C@@H](O)[C@H](O)[C@H]7O)[C@H](O)[C@H]6O)[C@H](O)C[C@]5(C)C4=CC(=O)[C@]3(C)[C@H]1[C@@H]2C (stereo not given in full)
inactive: max response [1] -0.886% | max response [2] 3.61% | outcome [3] | outcome [4] | outcome [5] | outcome [6] inactive [at 9.27 µM]

C=C1CC[C@@]2(OC1)O[C@H]1CC3[C@@H]4CC=C5C[C@@H](O)C[C@@H](O[C@@H]6OC[C@H](O)[C@H](O)[C@H]6O[C@@H]6O[C@@H](C)[C@H](O)[C@@H](O)[C@H]6O)[C@]5(C)C4CC[C@]3(C)[C@H]1[C@@H]2C (stereo not given in full)
inactive: outcome [1] | max response [2] -17.1% | outcome [3] | outcome [4] | outcome [5] | outcome [6] inactive [at 17.4 µM]
